Rows were chosen to be rich in hits. Some 3.4% of all compounds tested hit in one or more screens of this group.
KLK7 zymogen act = activators of human kallikrein-7 zymogen; activation, % at 7 µM; P49862; purified proKLK7, EDANS-DABCYL substrate fluorescence; 100% is mature enzyme control, 0% vehicle; 370,000 compounds, 0.9% hits;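 active = activation above the mean of all tested compounds plus 3 SD, computed per campaign excluding outliers beyond control limits, cut at about 13% in these data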
ADAM17 inh = inhibits human ADAM17; 370,000 compounds, 0.83% hits; P78536; recombinant ADAM17, EDANS/DABCYL FRET peptide cleavage; inhibition, % at 6.95 µM;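 active = inhibition above the mean of compounds lying between control limits plus 3 SD, set per campaign, cut at about 8.5% in these data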;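 also: 0% = DMSO-only wells as the low control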
ADAM10 inh = ADAM10 inhibition, QFRET primary screen; O14672; recombinant ADAM10, EDANS/DABCYL FRET peptide cleavage, 3 h; inhibition, % at 7 µM; 370,000 compounds, 0.62% hits;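 active = inhibition above a per-campaign cutoff equal to the mean of compounds falling between control-based bounds plus 3 SD, cut at about 20% in these data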;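 also: 0% = DMSO wells while the 100% control is not disclosed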
PLCg1 inh = blocks human PLC-gamma1 enzyme activity | P19174 | purified PLC-gamma1, fluorogenic substrate, fluorescence | inhibition, % at 12.2 µM | 370,000 compounds, 0.84% hits; in the data active = inhibition above about 9.5%
sPLA2-III inh = Inhibits HGIII-sPLA2 liposome hydrolysis, primary screen. inhibition, % at 12.2 µM. 370,000 compounds, 0.56% hits. QFRET BODIPY PC-A2 liposome hydrolysis, fluorescence. AID 743126;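 active = inhibition above mean plus 3 SD of compounds lying within the high and low control bounds, cut at about 19% in these data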;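 also: 0% = median of test compound wells and 100% = no enzyme DMSO wells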
Target sequence (Q9NZ20 whole entry, looked up): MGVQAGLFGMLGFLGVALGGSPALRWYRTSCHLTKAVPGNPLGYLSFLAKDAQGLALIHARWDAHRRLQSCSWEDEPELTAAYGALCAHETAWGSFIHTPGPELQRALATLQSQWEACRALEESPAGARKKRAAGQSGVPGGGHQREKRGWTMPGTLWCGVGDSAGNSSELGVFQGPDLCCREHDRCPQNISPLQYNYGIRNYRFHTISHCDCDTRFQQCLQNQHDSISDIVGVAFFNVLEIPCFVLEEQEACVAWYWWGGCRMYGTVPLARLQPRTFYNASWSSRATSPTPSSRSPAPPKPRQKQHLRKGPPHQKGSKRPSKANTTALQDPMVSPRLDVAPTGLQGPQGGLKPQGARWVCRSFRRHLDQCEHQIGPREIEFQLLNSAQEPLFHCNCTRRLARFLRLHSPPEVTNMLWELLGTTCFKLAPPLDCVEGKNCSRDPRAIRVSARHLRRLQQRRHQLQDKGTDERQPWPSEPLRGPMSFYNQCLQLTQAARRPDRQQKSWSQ
PLCb3 inh = PLC-beta3 (human) inhibition, primary screen; inhibition, % at 12.2 µM; Q01970; Purified PLC-beta3, fluorogenic substrate, fluorescence; 370,000 compounds, 0.18% hits; in the data active = inhibition above about 11%;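 also: 0% = median of compound wells on plate and 100% = full blocker control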
hGIII sPLA2 conf = human GIII-sPLA2 inhibition, confirmation. recombinant hGIII-sPLA2, BODIPY PC-A2 QFRET fluorescence. AID 743280. shares compounds with sPLA2-III inh. 2,000 compounds, 34% hits. inhibition, % at 12.2 µM;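 active = mean inhibition across triplicates above the hit cutoff set in the earlier primary screen, cut at about 19% in these data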;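 also: 0% = enzyme with DMSO and 100% = DMSO wells lacking enzyme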
BODIPY interf = 535nm fluorescence interference, HGIII-sPLA2 counter-screen; shares compounds with sPLA2-III inh; BODIPY FL product fluorescence interference, QFRET; inhibition, % at 12.2 µM; 2,000 compounds, 8.5% hits; AID 743282;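 active = average inhibition above the solvent-only control mean plus 3 SD, cut at about 6% in these data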;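 also: 0% = DMSO with substrate plus product and 100% = DMSO with substrate alone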
535nm interf DR = counter-screen for HGIII-sPLA2 inhibitors: 535nm fluorescence interference, dose response. BODIPY FL product fluorescence interference, cell-free. IC50, µM. shares compounds with sPLA2-III inh. AID 743455. 240 tested, under 10 active;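 active = IC50 at or below 10 µM; inactive = IC50 above 10 µM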
An asterisk follows results filed as active; x = no result given.

SMILES | KLK7 zymogen act | ADAM17 inh | ADAM10 inh | PLCg1 inh | sPLA2-III inh | PLCb3 inh | hGIII sPLA2 conf | BODIPY interf | others
CCC[C@H]1[C@H](N)CC[C@@]23CCCN2C(=O)CCC[C@@H]13 | x | -2 | -7 | 0 | 12 | 1 | x | x
O=C(Nc1ccccn1)c1ccccc1 | 0 | -3 | -6 | 4 | 7 | -4 | x | x
CC1CCCCN1C(=S)NCCc1ccccc1 (centres undefined) | 0 | 2 | 14 | 5 | 22* | 3 | 9 | -6
O=C(NCCCc1ccccc1)[C@H](Cc1c[nH]c2ccccc12)NC1(C(=O)NCCc2c[nH]c3ccccc23)CCOCC1 | x | 7 | 12 | 4 | -83 | 3 | x | x
O=C(/C=C/c1ccco1)NC(=S)NNC(=O)c1ccco1 | 1 | -4 | -5 | -13 | 31* | -16 | 16 | 4
CCOC(=O)C1CCCN(S(=O)(=O)c2cc3c(cc2Br)CCN3C(=O)CC)C1 (centres undefined) | 1 | 0 | 0 | -1 | -1 | 2 | x | x
O=C(NNc1nc(-c2ccc(Br)cc2)cs1)c1ccco1 | 0 | -2 | -2 | -7 | 46* | -7 | 45* | 12*
CCCCN1CC(COCc2ccccc2)Oc2cccc(Sc3ccc(OC)c(OC)c3)c2S1(=O)=O (centres undefined) | 0 | 2 | 3 | 3 | -5 | 5 | x | x
CCOC(=O)N1CCN(C(=O)c2cn(C)c3ccc(S(=O)(=O)N4CCC(C)CC4)cc3c2=O)CC1 | -1 | 1 | -3 | 3 | 1 | 3 | x | x
CC(Oc1ccccc1F)c1nnc(SCC(=O)NCc2ccc3c(c2)OCO3)o1 (centres undefined) | -1 | -9 | 7 | -2 | 84* | -10 | -1 | -5
CCSc1ccccc1C(=O)Nc1cc(OC)c(OC)c(OC)c1 | 1 | 0 | 0 | 3 | -1 | 5 | x | x
Cc1cccc(OCC(=O)Nc2sc3c(c2C#N)CCC3)c1 | 0 | 4 | -3 | 4 | 23* | -1 | 16 | -7
CC(=O)c1ccc(-n2nnnc2SCC(=O)Nc2sc(C)c(C)c2C#N)cc1 | 0 | -3 | -1 | -5 | 19* | -8 | 4 | -11
COc1ccc(-c2oc3c(c2C#CC2(O)CCCCC2)C(OC(C)=O)CCC3)cc1 (centres undefined) | 0 | -5 | -17 | -13 | -14 | -16 | x | x
CCOc1ccc(N2C(=O)Nc3ccc(Br)cc3C2(O)C(=O)NCCN(C)C)cc1 (centres undefined) | 0 | -1 | 6 | -1 | -2 | 6 | x | x
Cc1cc(C)nc(SCc2cn3cc(Cl)ccc3n2)n1 | 0 | -7 | -11 | -3 | 21* | -6 | 3 | -9
CCCOc1ccc(C(=O)NNC(=S)NC(=O)c2ccco2)cc1 | 0 | -1 | 2 | 1 | 31* | -16 | 34* | -8 | 535nm interf DR=>122
Cn1cccc1C(=O)N1CCN(S(=O)(=O)c2ccc([N+](=O)[O-])cc2)CC1 | 0 | 1 | -2 | -2 | -4 | 2 | x | x
Cc1ccc(CN2CC(N3CCCC3)CS2(=O)=O)cc1 (centres undefined) | -1 | -7 | -8 | 1 | 12 | 1 | x | x
CCCCn1c(N)c(N(Cc2ccccc2OC)C(=O)c2ccc([N+](=O)[O-])s2)c(=O)[nH]c1=O | 0 | 1 | 2 | -4 | -9 | -7 | x | x
CCOC(=O)c1cnn(-c2ccccc2)c1NC(=O)CN1CCCCC1 | 0 | -9 | 0 | 4 | 21* | -7 | -1 | -7
CC(=O)N1CCc2cc(S(=O)(=O)CCC(=O)Nc3ccc4c(c3)OCCO4)ccc21 | -1 | -2 | 1 | 2 | -1 | 0 | x | x
CCC(=O)NC(=S)Nc1ccc(OC)cc1OC | 0 | 3 | -7 | 2 | 21* | -2 | 0 | -7
S=C(N/N=C/c1cccs1)NC1CC2CCC1C2 (centres undefined) | -1 | -9 | -4 | 3 | 28* | -1 | 36* | 3 | 535nm interf DR=>122
CC(=O)Nc1ccc(-c2csc(NNC(=O)c3ccc(C)cc3)n2)cc1 | -1 | 7 | 7 | -21 | 30* | -26 | 23* | -1

Compound activity deposited in PubChem by The Scripps Research Institute Molecular Screening Center.
